From PubChem BioAssay (NCI)
This is part of a sample that, as a whole, favours compounds with a hit. Of some 79,000 tested, about 15% had one in any assay. A number with no mark means an inactive call. Activity calls are given as the source filed them. Rule as the data show it: active = growth inhibition above about 70%; inactive = the rest.

experiment: NCI Yeast Anticancer Drug Screen. Data for the bub3 strain (AID 167); conditions: S. cerevisiae bub3 mutant strain, at 50.0 µM (retest, dose inferred, filed as 5.0), stronger effect = higher value
Summary of the method: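 Growth of a checkpoint-deficient yeast mutant is measured after compound exposure. Values represent inhibition relative to vehicle.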

| Compound | growth inhibition |
| --- | --- |
| Cc1cc2c(Br)cc(Br)c(O)c2nc1C(=O)c1ccccc1 | 87% (active) |
| N=C1c2ccccc2-c2ccccc21 | 24% |
| COc1ccc(-c2cn(-c3ccccc3)c3ncnc(N)c23)cc1 | 9% |
| Nc1ccc(N=Nc2ccccc2)c2ccccc12 | 99% (active) |
| CS(=O)(=O)C(=Cc1ccccc1Cl)S(C)(=O)=O | 6% |
| O=C1c2ccccc2C(=O)c2sc(Nc3cc(Cl)ccc3Cl)nc21 | 98% (active) |
| COC1=CC(=O)c2c(O)c3c(c(O)c2C1=O)C=C(C)OC3O (stereo not drawn) | 44% |
| NC(=S)N/N=C1\NC(=O)/C(=C/c2ccc3c(c2)OCO3)S1 | 31% |
| CCN(CC)P(=S)(c1ccccc1CCP(=S)(c1ccccc1)c1ccccc1)N(CC)CC | 41% |
| CCC(=O)Oc1c(Cl)cc(Cl)c(Cl)c1Cl | 54% |
| CCOC(=O)C(C)(C)C | 29% |
| COC1=CC(=O)c2ncccc2C1=O | 81% (active) |
| O=C1CCSC(=S)N1c1ccccc1C(F)(F)F | 99% (active) |
| O=C1c2cccc(NCCNCCO)c2C(=O)c2cccc(NCCNCCO)c21 | 22% |
| CCOc1cc2c(cc1O)CC[C@@H]1[C@@H]2CC[C@]2(C)[C@@H](O)CC[C@@H]12 | 39% |
| S=C(N/N=C/c1ccccn1)N1CC2CCC(CC2)C1 | 99% (active) |
| COc1ccc(Nc2nc3ccccc3s2)cc1 | 42% |
| O=C(OCC1OC(OCC(OC(=O)c2ccccc2)C(OC(=O)c2ccccc2)C(OC(=O)c2ccccc2)c2cnn(-c3ccccc3)n2)C(OC(=O)c2ccccc2)C(OC(=O)c2ccccc2)C1OC(=O)c1ccccc1)c1ccccc1 (stereo not drawn) | 4% |
